This is part of a sample that, as a whole, favours compounds with a hit. Of some 79,000 tested, about 15% had one in any assay. No stated cut-off is given here; in the data, active means growth inhibition above about 70%; inactive means the rest.
Tests used:
[1] = NCI Yeast Anticancer Drug Screen. Data for the rad50 strain (AID 155);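 further: 0% = growth of vehicle-only cultures of the same strain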; conditions: S. cerevisiae rad50 strain growth inhibition; at 50.0 µM; active compounds read high
Method in brief: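 Inhibition values express reduced yeast growth in compound-treated cultures relative to vehicle-treated controls.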

[2] = NCI Yeast Anticancer Drug Screen. Data for the mec2-1 strain (AID 157); conditions: S. cerevisiae mec2-1 strain, at 50.0 µM, active compounds read high
Method in brief: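 Test agents were screened against the mec2-1 yeast strain, with defined DNA repair or cell cycle alteration. Growth was scored as inhibition against vehicle-only controls.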

[3] = NCI Yeast Anticancer Drug Screen. Data for the sgs1 mgt1 strain (AID 161);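 further: 0% = growth of cultures given vehicle only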; conditions: S. cerevisiae sgs1 mgt1 strain, at 50.0 µM, active compounds read high
Method in brief: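 Mutant yeast exposed to compound; growth scored against vehicle-only wells.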

[4] = NCI Yeast Anticancer Drug Screen. Data for the cln2 rad14 strain (AID 165);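 further: 0% = growth equal to vehicle treated cultures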; conditions: S. cerevisiae cln2 rad14 strain, at 50.0 µM, active compounds read high
Method in brief: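 Growth of compound-exposed yeast (cln2 rad14 genotype) measured and expressed as inhibition relative to vehicle.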

[5] = NCI Yeast Anticancer Drug Screen. Data for the bub3 strain (AID 167); conditions: S. cerevisiae bub3 mutant strain, at 50.0 µM, active compounds read high
Method in brief: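 Steps: expose the mutant yeast strain to compound; grow alongside vehicle-treated cultures; measure growth; express inhibition against the vehicle cultures.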

[6] = NCI Yeast Anticancer Drug Screen. Data for the mlh1 rad18 strain (AID 175); conditions: S. cerevisiae mlh1 rad18 strain growth inhibition; at 50.0 µM; active compounds read high
Method in brief: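 In this whole-cell yeast screen, a strain with altered DNA damage repair is challenged with compound, and its growth is measured against matched vehicle-treated controls.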

Measured: growth inhibition

O=C1c2ccccc2C(=O)N1CCSCCSCCN1C(=O)c2ccccc2C1=O
inactive: [1] -3.1% | [2] -13.7% | [3] 12.6% | [4] 14.6% | [5] -7.15% | [6] 10.2%

COc1cc(=O)cc2n(c1=O)CCC2
inactive: [1] -8.45% | [2] -5.05% | [3] -13.2% | [4] -28% | [5] 8.5% | [6] -2.25%

O=C(CCCCCC(=O)NO)NO
inactive: [1] -0.8% | [2] -6.05% | [3] -7.2% | [4] -20.3% | [5] -9.4% | [6] -1.55%

CN(C)CCNC1c2ccccc2-c2ccccc21
inactive: [1] -15.1% | [2] -22.6% | [3] 3.35% | [4] -0.9% | [5] 10.2% | [6] -9%

CCCCNc1ccc2c(c1)Cc1ccccc1-2
inactive: [1] 18.9% | [2] -4.1% | [3] 15.8% | [4] 3.25% | [5] -18.8% | [6] -8.35%

CC1(C)N=C(N)N=C(N)N1c1cccc(CCC(=O)Nc2cccnc2)c1
inactive: [1] 19.4% | [2] 1.4% | [3] 5.2% | [4] 9.05% | [5] -4.5% | [6] -6.3%

Cc1ccccc1S(=O)(=O)NC1c2ccccc2Oc2ccccc21
inactive: [1] -9.85% | [2] -3.7% | [3] -5.3% | [4] -12.1% | [5] 2.5% | [6] -7.9%

CC1CN(c2nc3ccccc3o2)C(C)CN1c1nc2ccccc2o1 (stereo unspecified)
inactive: [1] -7.15% | [2] 5.6% | [3] -9.1% | [4] 11.8% | [5] 9.9% | [6] -12.3%

CCOC(=O)/C(=C\c1ccc(OCc2ccccc2)c(OC)c1)C(=O)c1ccccc1
inactive: [1] 15.6% | [2] -9.55% | [3] 8.3% | [4] -5.15% | [5] -13.4% | [6] -15.3%

C[N+]1(CCc2ccccc2)CCOCC1
inactive: [1] -13.6% | [2] 3.9% | [3] 0.8% | [4] -38% | [5] 1.5% | [6] 2.8%

Nc1ccc(/C=C/c2ccc(N)cc2)cc1
inactive: [1] 9.05% | [2] -0.95% | [3] -1.4% | [4] -1.25% | [5] 8.9% | [6] 5.05%

S=c1nc[nH]c2c1ncn2C1OC(COCc2ccccc2)C(OCc2ccccc2)C1OCc1ccccc1 (stereo unspecified)
inactive: [1] 31.2% | [2] 15.1% | [3] 17.4% | [4] 14.7% | [5] 2.1% | [6] 5.9%

COC(=O)C(Cc1ccccc1)NC(=O)Cn1ccnc1[N+](=O)[O-] (stereo unspecified)
inactive: [1] 9.65% | [2] -19.6% | [3] 15.2% | [4] 7.7% | [5] -16% | [6] -3.3%

NNC(=O)CC(=O)Nc1ccccc1F
inactive: [1] -7.9% | [2] -16.9% | [3] -6.4% | [4] 7.15% | [5] 0.85% | [6] -2.85%

CCOC(=O)Nc1n[nH]nc1Cl
inactive: [1] -21.5% | [2] -10.1% | [3] 25.1% | [4] -20.9% | [5] -20.1% | [6] -12.7%

CSc1ccccc1N1C(=O)CSC1=S
inactive: [1] -7.8% | [2] 4.4% | [3] 41.5% | [4] 19.1% | [5] -4.1% | [6] 22.2%

CCCCCC1(C=O)C(=O)NC(=O)N1C (stereo unspecified)
inactive: [1] 2.25% | [2] -5.45% | [3] -1.45% | [4] -0.45% | [5] -0.05% | [6] -8.2%

Cc1ccc(N2N=S=CC2=O)cc1
inactive: [1] 40.7% | [2] 11.3% | [3] 37.5% | [4] 13.4% | [5] 20.3% | [6] 34%

Fc1ccc(-c2ccc(Br)cc2)cc1
inactive: [1] 3.95% | [2] 3.4% | [3] 2.05% | [4] -44% | [5] 17% | [6] -3.65%

Cc1onc(-c2ccccc2)c1NC(=O)OC(C)c1cccnc1 (stereo unspecified)
inactive: [1] -6.3% | [2] -22.9% | [3] 3.7% | [4] 4.9% | [5] 18.1% | [6] 3.55%

O=C(O)C1CC(Cl)C(Cl)CC1C(=O)O (stereo unspecified)
inactive: [1] -2.9% | [2] -27.1% | [3] 0.85% | [4] 0.2% | [5] -19.2% | [6] -5.1%

CC[N+](C)(CCO)C(Cc1ccccc1)c1ccccc1 (stereo unspecified)
inactive: [1] 8.5% | [2] -3.5% | [3] -0.1% | [4] -16.1% | [5] 19.5% | [6] -1.7%

O=C(O)C(Oc1ccc(Cl)cc1Cl)C(Oc1ccc(Cl)cc1Cl)C(=O)O (stereo unspecified)
inactive: [1] -3.95% | [2] -4.1% | [3] -9.95% | [4] -15.5% | [5] 1.75% | [6] 3.75%

CCOC(=O)C(OC(C)=O)(C(=O)OCC)C(O)c1cccnc1 (stereo unspecified)
inactive: [1] 15.1% | [2] -2.25% | [3] 16.3% | [4] -37.5% | [5] 8% | [6] -1.05%

CC(NC(=O)C(N)CC(=O)O)NC(=O)C1CCC1 (stereo unspecified)
inactive: [1] -39.9% | [2] -48.1% | [3] -19.2% | [4] 24.6% | [5] 8.6% | [6] -35.8%

O=P(CCc1ccccc1)(OCCCl)OCCCl
inactive: [1] 10.2% | [2] 2.15% | [3] 3.85% | [4] 14.3% | [5] 6.5% | [6] -5%

CC1(C2c3ccccc3CC2OC2CCCCO2)CO1 (stereo unspecified)
inactive: [1] -8.35% | [2] -10.6% | [3] -9.5% | [4] -10.2% | [5] -5.75% | [6] 2.35%

O=[N+]([O-])c1ccc(/C=C2/c3ccccc3-c3nc4ccccc4cc32)cc1
inactive: [1] 21.9% | [2] -2.55% | [3] -2.9% | [4] -2.6% | [5] 7.3% | [6] 20.8%

CCC=Nc1ccccc1CO
inactive: [1] 12.2% | [2] 8.5% | [3] -1.05% | [4] 30.3% | [5] -4% | [6] 5.4%

CC(C)=NNC(=S)NC12CC3CC(CC(C3)C1)C2
inactive: [1] 29.4% | [2] 39.3% | [3] 25.1% | [4] -8.7% | [5] 48.7% | [6] 35%

CCCCS/C=C1\CC2OC(=O)C3(C)CCCC(C)(C1=O)C23 (stereo unspecified)
inactive: [1] -1.85% | [2] 15.2% | [3] 8.15% | [4] -3% | [5] 11.5% | [6] 26.6%

NC(=S)/N=C/C1=C(O)CCCC1=O
inactive: [1] 2.05% | [2] 5.95% | [3] 16.4% | [4] 17% | [5] 14% | [6] 11.2%

CC(=O)OCC1OC(Cl)C(NS(=O)(=O)Cc2ccccc2)C(OC(C)=O)C1OC(C)=O (stereo unspecified)
inactive: [1] 7.6% | [2] 15.7% | [3] 15.7% | [4] 24.6% | [5] 5.35% | [6] 22.4%

Nc1cccc(OCc2nc(N)nc(N)c2-c2ccc(Cl)cc2)c1
inactive: [1] -14% | [2] -14.4% | [3] -48.9% | [4] -6.6% | [5] -36% | [6] -20.9%

O=C(O)C1C(C(=O)O)C2C3C4C1C1C2C3C41 (stereo unspecified)
inactive: [1] 2.9% | [2] 3.15% | [3] -4.2% | [4] -21.9% | [5] 13.3% | [6] -0.15%

COc1ccc(C2(C3NCCC4=C3CCCC4)CC2)cc1 (stereo unspecified)
inactive: [1] 11.9% | [2] -5.75% | [3] 32% | [4] -4.1% | [5] -3.7% | [6] 23.6%

N/C(=N\O)C(=O)c1ccccc1
inactive: [1] 9.8% | [2] -12.8% | [3] -5.8% | [4] -5.3% | [5] 2.35% | [6] 3.95%

CCOC(=O)C(=O)Nc1nc2ccc(OC)cc2s1
inactive: [1] -39.8% | [2] -7.3% | [3] -10.8% | [4] 6.75% | [5] 0.15% | [6] 9.25%

O=C(NC(CSC(=O)OCc1ccccc1)C(=O)Oc1ccc([N+](=O)[O-])cc1)OCc1ccccc1 (stereo unspecified)
inactive: [1] 16.3% | [2] -7.4% | [3] 3.45% | [4] -23.8% | [5] -0.45% | [6] 2.4%

CCCCCCCCCCCC(=O)N(CCOC(=O)c1ccccc1)CCc1ccccc1
inactive: [1] 32.6% | [2] 9.45% | [3] 16.6% | [4] 19.2% | [5] -3.2% | [6] 24.5%

O=P(O)(O)c1ccc(-c2ccc(P(=O)(O)O)cc2)cc1
inactive: [1] -4.7% | [2] 2.85% | [3] 12.8% | [4] -32.2% | [5] 2.3% | [6] -1.75%

Reference: PubChem BioAssay (NCI)
